This is a sample that favours compounds with a hit; in the whole collection about 4.7% have one here.
ATG4B inh = ATG4B (human) cysteine protease inhibition. ATG4B cleavage of LC3-PLA2, NBD-HPC fluorescence, 1 h. inhibition, % at 8.33 µM. hit rate 0.51% among 340,000; in the data active = inhibition above about 40%
tim23-1 inh = tim23-1 yeast growth inhibition; S. cerevisiae tim23-1 growth, BacTiter-Glo luminescence, 24 h; inhibition, % at 20 µM; hit rate 1.3% among 330,000;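 active = growth inhibition of the mutant yeast at or above 50%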;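 also: temperature-sensitive mutant grown at 25 °C; plate controls were DMSO-treated mutant yeast for no effect and medium wells lacking yeast for full effect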
SKKanGAS inh = SKKanGAS growth inhibition. hit rate 1.3% among 300,000. AID 1662. inhibition, % at 7.5 µM. S. pyogenes SKKanGAS, kanamycin growth, BacTiter-Glo, 6 h;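 active = mean replicate score, as percent of positive control median, at least 50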;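 also: strain carries kanamycin resistance gene driven by streptokinase promoter and grows in 40 µg/ml kanamycin; loss of luminescence reflects streptokinase promoter inhibition or plain growth inhibition; 0% = median of DMSO wells and 100% = positive control at its reference dose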
PfHsp90 yeast 2 = growth inhibition of yeast expressing Plasmodium Hsp90; S. cerevisiae expressing PfHsp90, BacTiter-Glo ATP, 48 h; yeast lacking PDR1 and PDR3 efflux regulators; inhibition, % at 9.4 µM; hit rate 0.32% among 310,000; AID 504621;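 active = every replicate shows inhibition above about 80%, whatever the replicate mean, limit read from the data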;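 also: 0% = DMSO neutral controls and 100% = 20 µM radicicol positive controls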
tim10-1 inh = tim10-1 yeast growth inhibition. S. cerevisiae tim10-1 ts strain growth, BacTiter-Glo, 24 h. hit rate 2.2% among 330,000. inhibition, % at 20 µM;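 active = inhibition of at least 40%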;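 also: mutant grown at 25 °C; 0% = DMSO wells with yeast and 100% = wells holding no yeast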
TIM10 inh = growth inhibitors of TIM10 yeast strain; inhibition, % at 10 µM; AID 463195; S. cerevisiae TIM10 strain growth, BacTiter-Glo luminescence, 24 h; hit rate 1.4% among 330,000;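 active = inhibition of 40% or more at the single tested concentration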;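 also: wild-type TIM10 isogenic control strain grown at permissive 25 °C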
tim23-1 confirm = tim23-1 yeast growth inhibition, confirmed; inhibition, % at 20 µM; shares compounds with tim23-1 inh; AID 463218; S. cerevisiae tim23-1 growth, BacTiter-Glo luminescence, 24 h; hit rate 83% among 4,400;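 active = inhibition above about 39% in either of two replicate wells at 20 µM, limit read from the data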;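 also: temperature-sensitive tim23-1 mutant grown at 25 °C; 0% = DMSO wells with yeast and 100% = medium wells without yeast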
PLA2 counter = PLA2 (human) inhibition in ATG4B counter-screen; shares compounds with ATG4B inh; purified PLA2, NBD-C6-HPC fluorescence, 45 min; inhibition, % at 8.33 µM; hit rate 66% among 1,600; AID 588402; in the data active = inhibition above about 50%
Target sequence (P04054 whole entry, looked up): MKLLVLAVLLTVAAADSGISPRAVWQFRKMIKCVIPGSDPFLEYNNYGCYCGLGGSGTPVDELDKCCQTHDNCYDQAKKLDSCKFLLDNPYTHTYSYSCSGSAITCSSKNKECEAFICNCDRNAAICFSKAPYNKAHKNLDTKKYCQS
The depositor's hits bear a star; · = no result given.

SMILES | ATG4B inh | tim23-1 inh | SKKanGAS inh | PfHsp90 yeast 2 | tim10-1 inh | TIM10 inh | tim23-1 confirm | others
Cc1csc2nc(O)c(C(=O)NCc3ccc4c(c3)OCO4)c(=O)n12 | 4 | 75* | 31 | 0 | 35 | 39 | 73*
Cc1oc2c(c1C(=O)O)C(=O)c1ccccc1C2=O | -8 | 15 | 23 | -14 | 5 | 13 | ·
O=C(NCc1ccc2c(c1)OCO2)c1ccc(-c2ccc(Cl)cc2)o1 | -27 | 55* | -8 | -61 | 19 | 33 | 54*
CCCN(CCC)CCNC(=O)c1cc2c(-c3ccccc3F)nn(C)c2s1 | -11 | 11 | 1 | -5 | 20 | -10 | ·
Cc1ccc(C(C[N+](=O)[O-])c2c(N)n(C)c(=O)n(C)c2=O)cc1 (stereo unspecified) | -1 | 54* | 0 | 108* | 36 | 24 | 64*
O=C(O)CN1C(=O)/C(=C\c2cc(Br)ccc2OCc2ccc([N+](=O)[O-])cc2)SC1=S | 5 | 53* | 32 | -54 | -5 | 30 | 71*
Cc1cc(N=Cc2cc(Br)ccc2O)no1 | 1 | 67* | -2 | · | 36 | 8 | 34
Cc1ccccc1NS(=O)(=O)c1cccc2nonc12 | 7 | 15 | 0 | -5 | 29 | 12 | ·
O=C(Nc1cccc(F)c1)c1cccnc1NCCc1ccccc1 | -2 | 54* | 1 | -16 | 21 | 20 | 54*
CCn1c(N2CCN(S(=O)(=O)c3ccc(Cl)cc3)CC2)nc2ccccc21 | 60* | 63* | -1 | 29 | 21 | 13 | 43* | PLA2 counter=67*
Cc1ccc(C(=O)C(C)OC(=O)c2cc3cc([N+](=O)[O-])ccc3oc2=O)cc1 (stereo unspecified) | 2 | 72* | 14 | 21 | -18 | 2 | 55*
N#Cc1c(-c2cccc(Br)c2)cc(-c2ccco2)[nH]c1=O | · | 6 | 15 | -2 | 4 | 3 | · | PLA2 counter=41
Nc1cc(S(=O)(=O)Nc2ccccc2Cl)ccc1N1CCCCC1 | -13 | 58* | · | -50 | 36 | 31 | 62*
O=S(=O)(c1ccc2c(c1)C(O)c1ccccc1CC2)C(F)(F)F (stereo unspecified) | 40* | 63* | · | 7 | 34 | 24 | 45* | PLA2 counter=60*
O=C(Nc1ccc(Br)c(Cl)c1)C1CC1 | -5 | 63* | 3 | · | 2 | 32 | 56*
Cc1cc(C)c(CN2CCN(C(=O)Cn3cnc4c(NCc5ccccc5)ncnc43)CC2)c(C)c1 | -10 | 92* | · | -14 | 10 | 9 | 12
O=C1C(Nc2ccccc2)=CC(c2ccc(O)cc2)N1c1ccccc1 (stereo unspecified) | 1 | 10 | 9 | -2 | 13 | 7 | ·
C/C=C/c1ccc(OCCOc2cc(C=O)ccc2OC)c(OC)c1 | 47* | 57* | 5 | 21 | 5 | 30 | 67* | PLA2 counter=48
CCc1c(C)sc(NC(=O)c2cc(C3CC3)on2)c1C#N | -12 | 21 | 21 | -20 | -5 | -6 | ·
Cc1ccc(CN2CCN(CC(=O)NC(C)CCc3ccccc3)C2=O)cc1 (stereo unspecified) | -4 | 15 | -3 | 0 | 22 | 1 | ·
COc1ccc(CCC(=O)Nc2nccs2)cc1OC | -1 | 10 | 0 | -9 | 13 | -6 | ·
CCn1c(C(C)NC(=O)c2cccs2)n[nH]c1=S (stereo unspecified) | -1 | 8 | 2 | 3 | 9 | 5 | ·
CCSC1(SCC)N=C(N)C2(C#N)C(c3ccccc3)NC3=C(CCC3)C12C#N (stereo unspecified) | -4 | -11 | 9 | 22 | -7 | -36 | ·
O=[N+]([O-])c1ccc(O)c2cccnc12 | -3 | 11 | -19 | -7 | 10 | 1 | ·
CN1CCSc2ccc(C(=O)NCc3cccc(Br)c3)cc21 | 41* | 53* | 0 | 12 | 37 | 28 | 50* | PLA2 counter=57*

Screens: PubChem BioAssay, several laboratories
